Laboratory results published in the supplement of paper PMC9433436.
± gives the standard deviation of the averaged measurements. Whole data set: some 4,100 sequences, median “relative kcat/Km (krel) vs genomic leader AAAGAU” near 1.7, cut for the highest 2% near 6.5. The sample holds the highest values, similar sequences and a random draw of the others, so the mix is not that of the screen.

Target: T1, E. coli RNase P holoenzyme (M1 P RNA + rnpA protein) (UniProt P0A7Y8)
T1 sequence: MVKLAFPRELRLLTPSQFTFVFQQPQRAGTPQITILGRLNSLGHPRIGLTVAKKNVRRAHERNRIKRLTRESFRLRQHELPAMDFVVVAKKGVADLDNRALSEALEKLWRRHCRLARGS
Assay: relative kcat/Km (krel) vs genomic leader AAAGAU (relative (reference leader = 1)); higher = faster RNase P cleavage
Experimental: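 HTS-Kin: a pool of ptRNA-Met (21C construct) with all 4096 combinations of 5' leader nucleotides N(-6) to N(-1) was processed in vitro by E. coli RNase P (P RNA + rnpA/C5 protein) under multiple-turnover conditions at 37 C, pH 8, 17.5 mM MgCl2. Residual substrate was Illumina-sequenced at several fractions reacted, and relative kcat/Km (krel) was computed by internal competition kinetics, calibrated to the genomic leader (AAAGAU = 1). The listed hexamer is the varied N(-6)..N(-1) leader (DNA letters), and it sits between a fixed 5' stem-loop flank (GCAUGCACGAAAGUGCGUGCUAUGAA) and the mature tRNA-Met starting GGCUACGUAGCUCAGUUGG. Two technical replicates are averaged.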

[1] = fraction of substrate reacted: ~9-10% (9.79% repeat 1, 9.1% repeat 2)
[2] = fraction of substrate reacted: ~13-16% (15.68% repeat 1, 13.17% repeat 2)
[3] = fraction of substrate reacted: ~26-29% (28.66% repeat 1, 26.4% repeat 2)

Sequence | relative kcat/Km [1] | relative kcat/Km [2] | relative kcat/Km [3]
CAAAAC | 1.4 ± 0.17 | 1.59 ± 0.4 | 2.51 ± 0.41
GAACAG |  | 0.667 ± 0.64 | 1.66 ± 0.19
ATCAGC | 2.87 ± 0.62 | 3.75 ± 1 | 5.41 ± 1.6
ACAGAT | 0.729 ± 0.034 | 1.48 ± 0.42 | 1.88 ± 0.26
TCCCAA | 4.73 ± 3.1 | 4.63 ± 0.2 | 6.94 ± 2.3
TCCTTC | 3.75 ± 1.2 | 4.99 ± 0.72 | 6.44 ± 2.3
AACTTC | 3.37 ± 1.2 | 3.49 ± 0.17 | 4.33 ± 1.5
ACCCAT | 2.43 ± 0.83 | 2.95 ± 0.91 | 5.63 ± 2.4
GCGGAG |  |  | 0.583 ± 0.36
ATCTGT |  | 1.3 ± 1.2 | 1.76 ± 1.5
GCCGAC | 2.64 ± 1.3 | 3.49 ± 0.69 | 5.36 ± 2.2
TGCTGC | 1.63 ± 0.12 | 1.51 ± 1.2 | 2.71 ± 1
CTTAAC | 2.53 ± 1.3 | 2.52 ± 0.82 | 3.93 ± 1.3
AGAAAC | 3.18 ± 0.43 | 2.7 ± 0.75 | 3.84 ± 1.5
AATTTT | 2.36 ± 0.95 | 2.45 ± 0.43 | 3.35 ± 1
CGTTTA | 2.35 ± 0.28 | 3.11 ± 0.48 | 4.14 ± 1.4
AGTTCT | 2.55 ± 0.89 | 3.08 ± 1.2 | 4.6 ± 1.6
CCAACC |  | 1.11 ± 0.49 | 1.3 ± 0.39
CATCAA | 2.69 ± 0.095 | 3.35 ± 0.32 | 4.59 ± 1.9
ATGCCG |  |  | 0.567 ± 0.043
CCTTCC | 1.62 ± 0.022 | 1.51 ± 1.3 | 2.47 ± 0.27
AACTCT | 2.76 ± 1.1 | 3.3 ± 0.76 | 4.39 ± 1.2
AGCCGC | 3.07 ± 1.3 | 2.5 ± 0.098 | 4.02 ± 1.1
AGTAAT | 2.83 ± 0.62 | 3.38 ± 0.27 | 5.07 ± 2.3
CACCGC | 2.34 ± 0.56 | 3.87 ± 1.6 | 5.89 ± 2.7

Sequence | relative kcat/Km [1] | relative kcat/Km [2] | relative kcat/Km [3]
AACAAT | 1.84 ± 0.24 | 3.26 ± 0.41 | 4.49 ± 1.9
GAGCAA | 1.98 ± 0.29 | 2.27 ± 0.026 | 2.57 ± 0.78
AACTAT | 3.41 ± 0.78 | 4.44 ± 0.83 | 6.43 ± 3.1
CGCTAG | 2.34 ± 1.3 | 2.43 ± 1 | 3.4 ± 0.31
GGCGCA | 1.73 ± 0.44 | 2 ± 1.2 | 3.02 ± 1.3
GACTAT | 4.87 ± 2 | 5.68 ± 1.6 | 8.33 ± 3.5
TTCCTC | 4.47 ± 1.9 | 5.25 ± 0.81 | 6.88 ± 2.5
GGATAC | 1.9 ± 1.2 | 1.76 ± 0.55 | 3.05 ± 0.7
TTCTTT | 4.38 ± 0.77 | 6.36 ± 1.2 | 8.65 ± 4
CTCAGG | 1.96 ± 1.2 | 1.21 ± 0.29 | 2.45 ± 0.18
CTCTCA | 3.31 ± 1.3 | 4.49 ± 0.63 | 5.72 ± 1.9
GTGCAC | 1.19 ± 0.29 | 1.29 ± 0.18 | 1.98 ± 0.6
TTTGCT | 0.76 ± 0.28 | 0.721 ± 0.56 | 0.983 ± 0.097
AGTTAC | 3.18 ± 1.6 | 5.31 ± 0.22 | 7.26 ± 2.7
GACTTA | 3.03 ± 0.62 | 4.15 ± 0.96 | 5.78 ± 2.2
CCCTAC | 4.32 ± 1.6 | 5.08 ± 2.3 | 7.32 ± 3.6
CGATAC | 3.25 ± 1.4 | 4.04 ± 1 | 5.79 ± 2.4
AATTTA | 1.65 ± 0.69 | 1.63 ± 0.14 | 2.33 ± 0.76
TTTGCC | 1.81 ± 0.95 | 1.79 ± 0.37 | 2.42 ± 0.16
TAAACA | 1.85 ± 0.81 | 1.35 ± 0.24 | 1.75 ± 0.52
GGCGTC | 2.13 ± 1.2 | 1.48 ± 0.093 | 1.36 ± 0.024
GCCGCC | 2.33 ± 1.2 | 3.21 ± 1.2 | 5.43 ± 2.6
CCTCTG |  |  | 1.47 ± 0.38
GATGGT |  |  | 2.1 ± 0.88
